# Giardia killer = kills Giardia lamblia | Giardia lamblia trophozoite viability | activity change, % at 7.66 µM, hits read low | 0.15% of 340,000 active | AID 540267; in the data active = activity change below about -80%; inconclusive = between about -30% and that limit;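 note: parasites exposed to compound for two days anaerobically before the ATP read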
#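 Giardia lamblia trophozoites (100 cells/well) were incubated with compounds for 48 h at 37 deg C under anaerobic conditions. Viability was read as ATP content by one-step luminescence after 15-30 min at room temperature.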
# SW480 rerep = induces DNA re-replication in SW480 colon adenocarcinoma cells | 1.8% of 340,000 active | Potency, µM (highest dose often 46.1 µM), hits mostly activators | AID 624297 | SW480 DNA re-replication, Hoechst DNA content imaging, 48 h; note: nearly all actives have a fitted effect of over 55% in size
#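 Hoechst fluorescence of nuclei (405 nm excitation, 500-530 nm emission) measured by plate-scanning imager after 48 hr compound exposure at 37 C; re-replication scored as increased number of nuclei with elevated intensity.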
# VP16 counter = Gal4-VP16 reporter inhibition counter-screen | Drosophila S2 Gal4-VP16 UAS-luciferase, luminescence, 20 h | Potency, µM (titrated, usually from 53.6 µM), hits mostly inhibitors | 3.5% of 310,000 active | AID 2546;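 note: Gal4-VP16 expression switched on by copper sulfate through the metallothionein promoter; nearly all actives have a fitted effect of over 50% in size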
# Chronic BCR inh = inhibitors of chronic active B-cell receptor signaling | 0.05% of 340,000 active | ABC-DLBCL IkBa-CBG/CBR reporter, luminescence ratio, 4 h | Potency, µM (titrated, usually from 46.1 µM), actives largely listed as inhibitors; active = well fitted inhibition curve with a large enough effect in the signal ratio, with a control signal flat, not every such curve was filed as active; inconclusive = small, poorly fitted or top-dose-only effect, or effect the other way, or a change in a side signal; the % refers to the signal ratio
#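 TMD8 ABC-DLBCL cells carrying doxycycline-inducible green luciferase fused to IkappaBalpha plus unfused red luciferase were exposed to compounds (up to 46 uM) for 4 hrs at 37C. Activity came from the overlap-corrected green/red luminescence ratio.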
# MCF10A rereplic = induces DNA re-replication in MCF 10a normal breast cells; MCF 10A DNA re-replication, Hoechst nuclear intensity, 48 h; Potency, µM (series often up to 46.1 µM), usual class: activators; 2.9% of 350,000 active; AID 624296; note: nearly all actives have a fitted effect of over 50% in size
# RORg inh = ROR gamma (mouse) transcription inhibition; P51450; Drosophila S2 Gal4-RORgamma UAS-luciferase reporter, 20 h; Potency, µM (doses to about 53.6 µM), hits mostly inhibitors; 5.4% of 310,000 active; AID 2551; note: nearly all actives have a fitted effect of over 60% in size
# Target sequence (P51450 whole entry, looked up, the tested form may be a part): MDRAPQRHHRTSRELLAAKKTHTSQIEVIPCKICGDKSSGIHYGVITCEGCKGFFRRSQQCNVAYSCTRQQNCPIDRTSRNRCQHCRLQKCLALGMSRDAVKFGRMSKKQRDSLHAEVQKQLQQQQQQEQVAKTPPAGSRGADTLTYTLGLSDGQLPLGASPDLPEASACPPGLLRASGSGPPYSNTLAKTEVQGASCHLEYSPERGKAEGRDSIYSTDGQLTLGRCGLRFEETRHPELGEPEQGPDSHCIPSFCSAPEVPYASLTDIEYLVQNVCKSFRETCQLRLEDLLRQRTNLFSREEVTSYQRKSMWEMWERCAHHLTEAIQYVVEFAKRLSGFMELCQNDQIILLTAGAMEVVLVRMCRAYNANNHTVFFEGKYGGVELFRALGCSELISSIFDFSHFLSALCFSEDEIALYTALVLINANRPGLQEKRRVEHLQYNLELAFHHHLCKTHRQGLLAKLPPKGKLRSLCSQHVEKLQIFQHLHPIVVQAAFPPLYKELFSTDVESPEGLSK
#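 Schneider cells (Drosophila), stable Gal4 DBD–ROR gamma + UAS-luc; 1 hr cmpd preincubation; Cu2+ induction 700 uM final; 20 hr ambient; luminescence.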
# A number is an active result; n = inactive; u = inconclusive; x = not tested or not shown; [ ] = dose if it differs, or a comment. Shown are actives, neighbours in structure and some others; about 8.3% of the full set was active somewhere. Unless noted, calls come from the whole dose curve; as a rule, active = well fitted curve in the direction sought with a large enough effect; inconclusive = small, poorly fitted or top-dose-only effect, or another doubt; inactive = no such curve, though single readings can be large; an effect the other way counts as inactive or inconclusive.
SMILES,Giardia killer,SW480 rerep,VP16 counter,Chronic BCR inh,MCF10A rereplic,RORg inh
CCOc1cc(NC(=O)c2cccs2)c(OCC)cc1NC(=O)CCC(=O)NCC1CCCO1 (stereo not drawn),n,6.51µM,n,n,u,n
Cn1ccnc1C(OC(=O)c1ccccc1)C(F)(F)F (stereo not drawn),n,n,n,n,n,n
COc1ccc(/C=N/Nc2ncc(-c3ccccc3)cn2)c(OC)c1,n,u,u,n,u,u
CCCCc1c(C)c(C#N)c2[nH]c3ccccc3n2c1=O,n,n,u,n,18µM,u
COC(=O)C1=C(\O)CCCC/C=C\1C(=O)O,n,n,x,x,n,x
CN1C/C(=C/c2ccccc2[N+](=O)[O-])C(=O)/C(=C\c2ccccc2[N+](=O)[O-])C1,n,1.2µM,x,x,1.8µM,x
CC(C)(C)OC(=O)NCCCCCNC(=O)c1[nH]cnc1C(=O)N[C@@H](Cc1ccccc1)C(=O)OCc1ccccc1,n,u,u,u,13µM,u
O=C(CCSc1ccc(Cl)cc1)c1ccco1,n,u,u,u,u,11µM
CNc1ccc(Br)cc(C(=O)/C=C/c2ccc(Cl)cc2Cl)c1=O,n,u,n,u,4.6µM,u
COc1ccc(C(=O)O/N=C(\N)c2ccccn2)cc1,n,n,18µM,u,n,14µM
COc1ccc(-c2oc(=O)c3cc(OC)c(OC)cc3c2C#CC2(O)CCCCC2)cc1,n,n[9.22 µM],x,u,2.1µM,x
COc1cccc(C(=O)NC2CC3CCCC(C2)N3CC(=O)Nc2ccccc2C(F)(F)F)c1 (stereo not drawn),n,16µM,n,u,u,n
O=[N+]([O-])c1ccc(N2CCN(c3ccc([N+](=O)[O-])cc3CO)CC2)c(CO)c1,n,n,6.3µM,n,n,u
Cc1csc(NC(=O)CCCC(=O)O)c1-c1nc2ccccc2s1,n,15µM,u,n,n,n
Cc1cccc(NC(=S)NCc2ccco2)n1,n,n,4.5µM,u,n,1.3µM
Cc1c(C)c(C)c(S(=O)(=O)NCCc2ccncc2)c(C)c1C,n,n,n,n,n,n
COc1cc(NC(=O)C(C)N2CCN(C(=O)C3CC3)CC2)cc(OC)c1 (stereo not drawn),n,n,x,n,n,x
CCCCOc1ccc(N(CC(=O)NC2CCCCC2)C(=O)CCC(=O)Nc2ccccn2)cc1,n,n,n,n,n,n
CC(=O)N(C(C)=O)c1ncnc2c1c(-c1ccc(Cl)cc1)nn2C(C)(C)C,n,n,n,n,u,11µM
O=C(CCNS(=O)(=O)c1ccc2[nH]c(=O)oc2c1)Nc1cccc(Br)c1,n,u,n,n,n,n
COc1ccc(Br)cc1/C=N/N1C(=O)CSC1=S,n,n,n,n,n,14µM
COc1cc(C2Nc3ccc4ncccc4c3C3=C2C(=O)CC(C)(C)C3)cc(OC)c1O (stereo not drawn),n,u,n,u,n,n
COc1cc(C(=O)NC2CC(C)(C)CC(C)(C)C2)ccc1OC1CCN(C(C)=O)CC1,n,n,n,n,n,n
Cc1ccc(C(=O)O/N=C/c2c(N3CCOCC3)n(C)c3ccccc23)cc1,n,u,3.55µM,n,u,1.12µM
Cn1ncc(Br)c1NC(=O)c1ccco1,n,n,n,n,n,n
SMILES,Giardia killer,SW480 rerep,VP16 counter,Chronic BCR inh,MCF10A rereplic,RORg inh
O=C(Nc1ccccc1)C1=C(c2ccccc2)S(=O)(=O)CCS1(=O)=O,n,1.3µM,2.24µM,u,u,0.891µM
Cn1cccc1C(=O)N1CCC2(CCCN(C(=O)Nc3cccc(F)c3)C2)CC1,x,x,n,x,x,n
CCNc1nc(OCC)nc(N2CCC(Cc3ccccc3)CC2)n1,n,n,4µM,n,n,5.6µM
COC(=O)Nc1nc2ccc(S(=O)c3ccccc3)cc2[nH]1 (stereo not drawn),x,x,n,x,x,n
CN(Cc1ccc(F)cc1)Cc1nc(-c2cnccn2)no1,n,13µM,n,n,n,n
CC(=O)c1cccc(NC(=S)NCCc2ccc(F)cc2)c1,n,n,n,n,n,u
N#Cc1c(NC(=O)CSc2nnnn2C2CCCC2)sc2c1CCCC2,n,n,x,n,n,n[0.365 µM]
Cc1nc(NCc2ccccc2)c2nc(-c3ccccc3)n(CC(C)(C)CN(C)C)c2n1,x,x,n,x,x,14µM
COC(=O)Nc1nc2ccc(C(=O)c3ccccc3)cc2[nH]1,x,0.29µM,n,x,u,n
O=C(NO)c1ccccc1,x,x,n,x,x,n
O=C(Nc1ccnn1C1CCN(Cc2ccc(CO)o2)CC1)c1ccc2c(c1)OCO2,n,n,n,n,n,n
C=C(C)COc1ccc(-c2nc(N)nc(C(F)(F)F)c2-c2ccc(OC)cc2)c(O)c1,n,21µM,n,n,2.6µM,n
CCn1cc(/C=C/C(=O)c2ccc(O)cc2)c(C)n1,n,n,4µM,u,n,2.2µM
CC(=O)Nc1ccc(Br)c2ccccc12,n,n,n,n,n,n
Cc1ccc2c(CNCc3ccccc3)cc(=O)oc2c1,n,8.2µM,n,u,12µM,n
Cc1ccc(-c2n[nH]c(=S)n2/N=C/c2ccc(C)s2)cc1,n,n,7.08µM,n,u,3.16µM
Cc1ccccc1Oc1cc(-n2ncc(Cl)c(Cl)c2=O)ncn1,n,u,3.2µM,u,0.73µM,1.1µM
COc1c(Cl)ccc(Cl)c1C(=O)NC(=O)N1CCOCC1,n,n,n,n,n,n
O=C(NC1CCCCC1)N(Cc1cc2cc3c(cc2[nH]c1=O)OCCO3)C1CCCCC1,n,u,n,u,n,n
Cn1cnc([N+](=O)[O-])c1S(=O)(=O)c1ccc(Cl)cc1,n,u,5µM,u,9.2µM,3.5µM
CCCOc1c(OC)cccc1C1CC(=O)Nc2cc3c(cc21)OCCO3 (stereo not drawn),n,u,n,u,5.8µM,n
CCOC(=O)CSc1nc(-c2ccccn2)ncc1OC,n,n,n,n,u,u
Cc1ccc(C(=O)c2cc3c(cc2[N+](=O)[O-])OCCO3)cc1,n,n,n,n,n,n
O=C(COC(=O)Cc1c(F)cccc1Cl)NC(=O)Nc1ccccc1F,n,n,x,n,n,x
O=C(O)c1cc(-c2ccc(N3CCOCC3)cc2)nn1-c1ccc(F)cc1F,n,n,n,n,n,n
SMILES,Giardia killer,SW480 rerep,VP16 counter,Chronic BCR inh,MCF10A rereplic,RORg inh
CC(C)C(OC(=O)c1nsc(Cl)c1Cl)C(=O)NCc1ccccc1 (stereo not drawn),n,n,n,n,n,n
COc1ccc(C2CC(=O)c3cnc(NC(=O)c4ccccc4)nc3C2)c(OC)c1 (stereo not drawn),n,u,n,n,21µM,n
COC(=O)c1cc(S(=O)(=O)NCC2CCN(CCc3ccc(OC)cc3)CC2)c[nH]1,n,n,n,n,n,n
COc1ccc(Br)cc1CNC(=O)c1cc(=O)[nH]c2ccc(S(=O)(=O)N3CCCCC3)cc12,x,x,x,n,x,x
Cc1cccc(C(=O)N2CCc3cc(-c4csc(NC(=O)CN5CCCC5)n4)ccc32)c1,n,u,n,n,16µM,u
CNC(=S)N/N=C/c1c(C)nn(-c2ccccc2)c1Cl,n,u,0.89µM,u,u,u

# Source: PubChem BioAssay (National Center for Advancing Translational Sciences (NCATS))
